Shown are actives, neighbours in structure and some others; about 4.1% of the full set was active somewhere.
ssDAF12 agonist: activators of S. stercoralis DAF-12 nuclear receptor; activation, % at 6.8 µM; HEK293 ssDAF-12/GRIP1 lit1-tk-luc reporter, luminescence; % of 3 µM dafachronic acid response; 1% of 370,000 active; AID 652126;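 active means activation above the mean over all tested compounds plus 3 SD, cut at about 0.9% in these data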;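 further: 0% = DMSO-only wells and 100% = 3 µM delta7-dafachronic acid wells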
hcDAF-12 act: activators of H. contortus DAF-12 nuclear receptor; AID 652067; activation, % at 6.8 µM; 1.4% of 370,000 active; HEK293 hcDAF-12 lit1-tk-luc reporter, luminescence; 0% DMSO, 100% Δ7-dafachronic acid;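 active means activation above the mean of all tested compounds plus 3 SD, cut at about 5.5% in these data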;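 further: 100% = response to 3 µM Δ7-dafachronic acid high control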
hgDAF-12 ag: activates the H. glycines DAF-12 receptor ligand-binding domain; HEK293 GAL4-hgDAF12 UAS-luciferase reporter, agonist luminescence; normalized to butyrate control; activation, % at 6.8 µM; 1.8% of 370,000 active; AID 687014;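 active means activation above a cutoff set at the mean of all screened compounds plus 3 SD, cut at about 10% in these data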;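 further: 0% = DMSO wells and 100% = sodium butyrate wells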
DAX1 inh-1: inhibitors of human orphan nuclear receptor DAX1 (NR0B1); HEK293 Gal4-DAX1 luciferase reporter, luminescence; inhibition, % at 6.75 µM; 0.99% of 340,000 active; AID 504766;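 active means inhibition above the mean over all tested compounds plus 3 SD, cut at about 4.2% in these data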;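 further: 0% = DAX1-transfected cells with DMSO and 100% = empty-vector control cells with DMSO; inhibition shows as a rise in luminescence from relieved DAX1 repression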
Target sequence (P51843 207-470 limits assumed): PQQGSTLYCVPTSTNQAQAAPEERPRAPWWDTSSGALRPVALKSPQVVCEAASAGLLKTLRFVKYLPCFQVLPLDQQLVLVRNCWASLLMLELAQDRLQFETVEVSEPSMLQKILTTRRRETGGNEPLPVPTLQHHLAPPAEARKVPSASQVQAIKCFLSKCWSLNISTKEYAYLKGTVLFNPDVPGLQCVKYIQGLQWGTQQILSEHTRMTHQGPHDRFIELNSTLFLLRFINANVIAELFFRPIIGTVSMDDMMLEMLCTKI
DAX1 inh-2: blocks DAX1 repression of SF-1 activated StAR promoter; HEK293T StAR-luciferase reporter, SF-1/DAX-1 repression relief; inhibition, % at 6.8 µM; 1.1% of 370,000 active; AID 652010;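 active means inhibition above the mean over all tested compounds plus 3 SD, cut at about 3.6% in these data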;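 further: 0% = DAX-1 cells with DMSO and 100% = cells lacking DAX-1 with DMSO; higher inhibition means more luminescence from relief of DAX-1 repression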
* = called active by the depositor.

Screening COc1ccc(-c2c(C#Cc3ccc(N(C)C)cc3)c3ccccc3n2C)cc1 returned ssDAF12 agonist 0, hcDAF-12 act 5.8*, hgDAF-12 ag 3, DAX1 inh-1 -1 and DAX1 inh-2 1.
For CN(C)C(=O)c1c([N+](=O)[O-])c(C(C)(C)C)nn1C the results were ssDAF12 agonist -1, hcDAF-12 act 0, hgDAF-12 ag 1, DAX1 inh-1 0 and DAX1 inh-2 0.
Screening COc1ccc(C(CNC(=O)CSc2ccccc2F)N2CCOCC2)cc1 (stereo unspecified) returned ssDAF12 agonist 1.1*, hcDAF-12 act -1, hgDAF-12 ag -1, DAX1 inh-1 0 and DAX1 inh-2 0.
Cc1ccc(Nc2nc(N)c([N+](=O)[O-])c(NCCO)n2)cc1C was read as ssDAF12 agonist 0, hcDAF-12 act 1, hgDAF-12 ag 2, DAX1 inh-1 4.4* and DAX1 inh-2 0.
Screening CC(=O)c1cccn1S(=O)(=O)c1ccccc1 returned ssDAF12 agonist -1, hcDAF-12 act 0, hgDAF-12 ag 0, DAX1 inh-1 0 and DAX1 inh-2 0.
CC(CCN1CCC(C(O)(c2ccccc2)c2ccccc2)CC1)Oc1ccccc1C#N (stereo unspecified) was read as ssDAF12 agonist 0, hcDAF-12 act 1, hgDAF-12 ag -3 and DAX1 inh-2 -1.
Screening COc1cccc(N2CCN(C(=O)Cn3c(=O)oc4ccccc43)CC2)c1 returned ssDAF12 agonist -2, hcDAF-12 act 1, hgDAF-12 ag 1, DAX1 inh-1 4.3* and DAX1 inh-2 0.
Screening Cc1nc2ccc(S(=O)(=O)N(C)CC(=O)NCCc3ccccc3)cc2s1 returned ssDAF12 agonist -1, hcDAF-12 act -1, hgDAF-12 ag 0, DAX1 inh-1 1 and DAX1 inh-2 0.
Screening CC(C)(C)NC(=O)C1Cc2ccccc2CN1 (stereo unspecified) returned ssDAF12 agonist -1, hcDAF-12 act 0, hgDAF-12 ag 0, DAX1 inh-1 7.3* and DAX1 inh-2 1.
`O=C(CNC(=O)c1cccc(S(=O)(=O)N2CCc3ccccc32)c1)Nc1ccc(F)c(F)c1F` gave ssDAF12 agonist -1, hcDAF-12 act -1, hgDAF-12 ag -6, DAX1 inh-1 -1 and DAX1 inh-2 -1.
`COC(=O)[C@]12CCCCC=C1N(Cc1ccc(OC)cc1)C(=O)[C@@H]2CC(=O)NCCC(C)C` gave ssDAF12 agonist -1, hcDAF-12 act -2, hgDAF-12 ag 1 and DAX1 inh-2 0.
COc1cccc(/C=C2\CCc3ccccc3C2=O)c1 was read as ssDAF12 agonist 0, hcDAF-12 act 4, hgDAF-12 ag 14*, DAX1 inh-1 0 and DAX1 inh-2 2.
Screening Cc1cc(OCC(=O)N2CCCCCC2)ccc1[N+](=O)[O-] returned ssDAF12 agonist 1, hcDAF-12 act 0, hgDAF-12 ag 12*, DAX1 inh-1 2 and DAX1 inh-2 2.
For CC1(C)Cc2c(sc3nc(-c4cccs4)n(N)c(=O)c23)CO1 the results were ssDAF12 agonist -2, hcDAF-12 act 0, hgDAF-12 ag 3, DAX1 inh-1 -1 and DAX1 inh-2 -2.
CCOC(=O)c1[nH]c2ccccc2c1NC(=O)COC was read as ssDAF12 agonist 0, hcDAF-12 act 3, hgDAF-12 ag 2, DAX1 inh-1 1 and DAX1 inh-2 0.
Screening Cn1ncc2c(NNC(=O)C3CCCCC3)ncnc21 returned ssDAF12 agonist -2, hcDAF-12 act -1, hgDAF-12 ag -1, DAX1 inh-1 0 and DAX1 inh-2 1.
`NC(=O)c1ccccc1NC(=O)Nc1cccc(Cl)c1` gave ssDAF12 agonist -1, hcDAF-12 act 0, hgDAF-12 ag 3, DAX1 inh-1 -1 and DAX1 inh-2 0.
Screening CC[C@H]1CCCCc2ccccc2[C@@H](C(=O)C[C@@H](O)CC(C)=O)OC1=O returned ssDAF12 agonist -1, hcDAF-12 act -1, hgDAF-12 ag 1, DAX1 inh-1 0 and DAX1 inh-2 4.0*.
`O=C(CN(Cc1ccco1)C(=O)c1cc(=O)[nH]c2ccccc12)Nc1ccccc1C(F)(F)F` gave ssDAF12 agonist -1, hcDAF-12 act 0, hgDAF-12 ag -2, DAX1 inh-1 6.3* and DAX1 inh-2 0.
For O=C(CN1CCN(Cc2ccc3c(c2)OCO3)CC1)Nc1ccc(F)cc1 the results were ssDAF12 agonist -1, hcDAF-12 act -2, hgDAF-12 ag 3, DAX1 inh-1 4.8* and DAX1 inh-2 0.
